Screening data (PubChem BioAssay)
The list is not random: actives were taken first. Their share in the collection is about 2.4%.
D2 ag-1: human D2 receptor agonism in beta-arrestin assay | DiscoveRx PathHunter D2 beta-arrestin, luminescence, 90 min; 100% = 57 uM dopamine signal | activation, % (concentration not given with the values) | 360,000 tested, 0.084% active | AID 624465; in the data active means activation above about 40%; inconclusive means between about 15% and that limit
Target sequence (P14416 whole entry, looked up): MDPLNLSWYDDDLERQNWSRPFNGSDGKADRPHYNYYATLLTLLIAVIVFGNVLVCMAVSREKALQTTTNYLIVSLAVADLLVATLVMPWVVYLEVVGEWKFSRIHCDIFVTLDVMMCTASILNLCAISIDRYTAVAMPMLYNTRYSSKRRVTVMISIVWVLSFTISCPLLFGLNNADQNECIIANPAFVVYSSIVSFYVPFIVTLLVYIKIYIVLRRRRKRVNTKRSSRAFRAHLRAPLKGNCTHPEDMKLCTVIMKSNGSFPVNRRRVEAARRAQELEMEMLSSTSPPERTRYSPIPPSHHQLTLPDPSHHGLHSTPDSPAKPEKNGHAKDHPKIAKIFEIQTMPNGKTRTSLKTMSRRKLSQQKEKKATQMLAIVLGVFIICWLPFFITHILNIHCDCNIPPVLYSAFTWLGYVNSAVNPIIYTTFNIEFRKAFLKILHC
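DiscoveRx PathHunter D2 beta-arrestin cells (2,100/well) attached overnight, then compound-stimulated 90 min at 37 C in HBSS/10 mM HEPES/0.1% Tween-20 buffer; beta-galactosidase complementation read by luminescence after 1 h at ambient temperature. Dopamine 57 uM final (EC100) as control.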
D2 PAM-1: human D2 receptor positive allosteric modulation; DiscoveRx D2 beta-arrestin cells, luminescence, 90 min; 100% = 57 uM dopamine signal; potentiation, % (concentration not given with the values); 360,000 tested, 0.23% active; P14416; in the data active means potentiation above about 50%; inconclusive means mostly about 30% to 49%
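D2 cells co-treated with compound plus 50 nM dopamine (EC20) for 90 min at 37 deg C to detect potentiation. Beta-arrestin recruitment was read as enzyme-fragment luminescence after 1 h at ambient temperature. Full response was set by 57 uM dopamine.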
D2 antagonist: D2 dopamine receptor (human) antagonism. P14416. HEK293 TREx D2 cells, calcium flux, dopamine EC80. inhibition, % at 10 µM. 340,000 tested, 2% active; in the data active means inhibition above about 30%; inactive means below that, where a call was filed
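Read-out: kinetic calcium fluorescence (1 cycle/s) in inducible HEK293 T-REx D2 cells after an EC80 dopamine addition that followed 180 s compound preincubation. Loss of the dopamine response indicates antagonism.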
D2 PAM-2: positively modulates the human D2 dopamine receptor allosterically; P14416; HEK293 T-REx D2, calcium flux, EC20 dopamine potentiation; potentiation, % at 10 µM; 340,000 tested, 0.34% active;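 active means potentiation over 3 SD above the plate norm, cut at about 30% in these data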
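Using a no-wash calcium dye in inducible, force-coupled HEK293 Trex cells expressing D2, we tracked fluorescence each second for 180 s after compound, then for 180 s after EC20 dopamine to detect augmented signalling.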
D2 ag-2: activates the human D2 dopamine receptor | P14416 | HEK293 T-REx D2 cells, calcium flux agonist mode | activation, % at 2 µM | 340,000 tested, 0.53% active;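 active means activation over 3 SD above normal in the single-dose calcium agonist read, cut at about 30% in these data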
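Agonism is scored from calcium flux in a force-coupled, inducible HEK293 cell line expressing D2, read kinetically for 180 s after compound addition against dopamine controls.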
Each line names hits and unclear results; the compound was inactive in the other large screens.

CC(=O)c1ccc(NC(=O)C2CCC(CNS(=O)(=O)c3ccc4c(c3)CCCC(=O)N4)CC2)cc1 (configuration not stated)	none (no result: D2 ag-1, D2 PAM-1, D2 antagonist)
CCOC(=O)CN(C(=O)CSc1nnc2c(n1)[nH]c1c(C)cc(C)cc12)c1ccccc1	D2 antagonist 61 (no result: D2 ag-1, D2 PAM-1)
C=CCOc1ccccc1CN1CCC(C(=O)Nc2cccc(-c3ccn[nH]3)c2)CC1	D2 antagonist 92.4
O=C(c1ccc(F)cc1)N1CCN(CCc2ccncc2)CC1	none (no result: D2 ag-1, D2 PAM-1, D2 antagonist, D2 PAM-2)
COc1ccc(OC)c(NC(=O)CSc2n[nH]c(-c3ccccc3Cl)n2)c1	none (no result: D2 ag-1, D2 PAM-1, D2 antagonist)
Cc1ccc(C(=O)COC(=O)CSc2cccc3cccnc23)c(C)c1	D2 PAM-1 57 (no result: D2 antagonist, D2 PAM-2, D2 ag-2)
COc1ccccc1-c1nnc(C2CCN(S(=O)(=O)c3ccc(CC(C)C)cc3)CC2)o1	none (no result: D2 ag-1, D2 PAM-1, D2 antagonist)
COc1ccc2cc(C(C)C(=O)N3CCC(C(N)=O)CC3)ccc2c1 (configuration not stated)	D2 PAM-2 32
COc1ccc(-c2nnn(CC(=O)c3c[nH]c4ccccc34)n2)cc1OC	none
CCOC(=O)/C(C(=Nc1ccccc1)Nc1ccccc1)=C(\C)O	none
Cc1ccc(N(CC(=O)NCCSc2nc3ccccc3s2)S(=O)(=O)c2ccccc2)c(C)c1	D2 antagonist 55
CCN(Cc1ccccc1)C(=O)c1c(C)oc2ncn(C)c(=O)c12	none (no result: D2 ag-1, D2 PAM-1, D2 antagonist)
CCCCN(C)C(=O)c1cccc(OC2CCN(CC(C)(C)C)CC2)c1	D2 antagonist 66.8
Cc1c(Cl)cccc1NS(=O)(=O)c1ccccc1	none (no result: D2 antagonist, D2 PAM-2, D2 ag-2)
COc1ccc(OC)c(S(=O)(=O)N2CCN(CC(O)COc3ccc(C#N)cc3)CC2)c1 (configuration not stated)	none
COc1cc2c(=O)c(C(=O)c3ccc(F)cc3)cn(Cc3cccc(F)c3)c2cc1OC	none (no result: D2 ag-1, D2 PAM-1, D2 antagonist)
COc1ccc(NC(=O)CCCNC(=O)c2ccc(Cl)cc2)c(OC)c1	D2 antagonist 30
CCCS(=O)(=O)NC(=O)C1(C)CCN(C(=O)COc2ccc(Cl)cc2Cl)C1 (configuration not stated)	D2 PAM-1 60 (no result: D2 antagonist, D2 PAM-2, D2 ag-2)
CCCCN(C)CCCNC(=O)C1CCN(S(=O)(=O)CCC)CC1	none (no result: D2 ag-1, D2 PAM-1, D2 antagonist)
COc1ccccc1N1CCN(C2CCN(C(=O)c3cc(OC)c(OC)c(OC)c3)CC2)CC1	none
C=CCN(c1ccc(C(=O)Nc2cccc([N+](=O)[O-])c2)cc1)S(C)(=O)=O	D2 antagonist 37
CCOc1ccc(NC(=O)CC2C(=O)N(c3ccc(C)cc3)C(=O)N2Cc2ccc(OC)cc2)cc1 (configuration not stated)	none (no result: D2 ag-1, D2 PAM-1, D2 antagonist, D2 ag-2)
CCOCc1c(C(=O)N2CCN(CC(=O)Nc3ccc(F)cc3)CC2)oc2ccccc12	D2 antagonist 72
COc1ccccc1-c1noc(-c2ccc(NC3CCCC3)c([N+](=O)[O-])c2)n1	none (no result: D2 ag-1, D2 PAM-1, D2 antagonist)
O=C(/C=C/c1ccc2c(c1)OCO2)NCCSCc1c(Cl)cccc1Cl	D2 antagonist 33.8
Cc1csc(NC(=O)C2CCCN(S(=O)(=O)c3ccc(Br)s3)C2)n1 (configuration not stated)	D2 antagonist 38.2
N#Cc1ccc(S(=O)(=O)N2CCC(Oc3cccc(C(F)(F)F)c3)CC2)cc1	none (no result: D2 ag-1, D2 PAM-1, D2 antagonist)
Cc1ccsc1C(C(=O)NCc1ccccc1)N(C(=O)c1csnn1)c1ccccc1 (configuration not stated)	D2 antagonist 33.0
COc1cc(OC)c2c(-c3ccccc3)cc(=O)oc2c1C(CC(=O)N1CCN(c2ccccc2)CC1)c1ccc(N(C)C)cc1 (configuration not stated)	D2 antagonist 48
COC(=O)CNC(=O)CSc1nc2c(sc(=S)n2-c2ccccc2)c(=O)[nH]1	D2 antagonist 44
CC1=C(C(=O)Nc2ccc(Cl)cc2)C(c2ccc(C(F)(F)F)cc2)n2nnnc2N1 (configuration not stated)	none (no result: D2 ag-1, D2 PAM-1, D2 antagonist)
C=CCC(C#N)(c1ccc(OC)c(OC)c1)c1cnccn1 (configuration not stated)	none
O=C(NCc1ccc2c(c1)CCN2C(=O)c1ccccc1)Nc1cccc(C(F)(F)F)c1	none (no result: D2 ag-1, D2 PAM-1, D2 antagonist, D2 PAM-2)
Cn1c(CN2CCCC2)nc2cc(NS(=O)(=O)c3ccccc3)ccc21	D2 antagonist 67
Cc1ccc(CN2CCC(C(=O)c3ccc(F)cc3)CC2)cc1	none (no result: D2 antagonist, D2 PAM-2, D2 ag-2)
O=C1CN2C(=N1)N(Cc1ccccc1)c1ccccc12	D2 antagonist 71
CC1CCN(CCOc2cccc(Br)c2)CC1	D2 antagonist 97.8
CC(C)c1nn2c(=O)cc(COC(=O)C3CCCCC3)nc2s1	none (no result: D2 ag-1, D2 PAM-1, D2 antagonist)
Cc1ccc(N2CCN(CC(O)COC3CCCCC3)CC2)cc1 (configuration not stated)	D2 antagonist 63
COc1ccc(CNc2nc(NCc3ccc(OC)cc3)n(C(=O)c3ccccc3[N+](=O)[O-])n2)cc1	D2 antagonist 31.2
COc1ccc(C/C(N)=N/n2cnnc2)cc1Cl	none
CCOC(=O)N1CCN(CCC(=O)Nc2ccc(OC)cc2OC)CC1	D2 antagonist 36, D2 ag-2 34
O=C(O)/C(=C/c1ccco1)NC(=O)c1ccccc1	D2 antagonist 33.7
